KCNH2 3.1 inh: KCNH2 3.1 (human) potassium channel inhibition; U2OS KCNH2 3.1, thallium flux FluxOr; active compounds read low; activity change, % (tested at about 1.8 µM); actives 0.95% (n = 340,000);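 active = maximum activity change below -70%; inconclusive = maximum activity change from -70% to -50%; inactive = maximum activity change above -50%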;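 also: thallium influx rate constant from kinetic fluorescence after stimulation buffer; % is scaled to controls: 0 for no effect and ±100 for the full control effect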
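Thallium flux read-out: FluxOr dye with Red40 quencher in HBSS/HEPES, 45 min at RT. Rate constants from kinetic reads were normalized to positive and negative DMSO controls. Cells: U2OS virally expressing the 3.1 isoform.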
KCNH2 WT inh: inhibitors of human wildtype KCNH2 potassium channel; Q12809; U2OS, BacMam KCNH2, thallium flux FluxOr; active compounds read low; activity change, % at 1.84 µM; actives 0.37% (n = 340,000);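 active = maximum activity change below -70%; inconclusive = maximum activity change between -70% and -50%; inactive = maximum activity change above -50%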; also: % is scaled to controls: 0 for no effect and ±100 for the full control effect
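U2OS cells transduced with wild-type KCNH2 virus are loaded with FluxOr dye for 45 min, and thallium flux is measured in kinetic reads before and after stimulation buffer. Rate constants are normalized to DMSO controls.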
TRPV1 ag: agonists of human vanilloid receptor 1 (TRPV1); activation, % at 8.33 µM; Q8NER1; TRPV1-expressing cells, Fluo-8 calcium influx, agonist mode; actives 0.19% (n = 320,000); in the data active = activation above about 80%; inconclusive = between about 30% and that limit; also: 0% is about no effect
Target sequence (Q8NER1 whole entry, looked up): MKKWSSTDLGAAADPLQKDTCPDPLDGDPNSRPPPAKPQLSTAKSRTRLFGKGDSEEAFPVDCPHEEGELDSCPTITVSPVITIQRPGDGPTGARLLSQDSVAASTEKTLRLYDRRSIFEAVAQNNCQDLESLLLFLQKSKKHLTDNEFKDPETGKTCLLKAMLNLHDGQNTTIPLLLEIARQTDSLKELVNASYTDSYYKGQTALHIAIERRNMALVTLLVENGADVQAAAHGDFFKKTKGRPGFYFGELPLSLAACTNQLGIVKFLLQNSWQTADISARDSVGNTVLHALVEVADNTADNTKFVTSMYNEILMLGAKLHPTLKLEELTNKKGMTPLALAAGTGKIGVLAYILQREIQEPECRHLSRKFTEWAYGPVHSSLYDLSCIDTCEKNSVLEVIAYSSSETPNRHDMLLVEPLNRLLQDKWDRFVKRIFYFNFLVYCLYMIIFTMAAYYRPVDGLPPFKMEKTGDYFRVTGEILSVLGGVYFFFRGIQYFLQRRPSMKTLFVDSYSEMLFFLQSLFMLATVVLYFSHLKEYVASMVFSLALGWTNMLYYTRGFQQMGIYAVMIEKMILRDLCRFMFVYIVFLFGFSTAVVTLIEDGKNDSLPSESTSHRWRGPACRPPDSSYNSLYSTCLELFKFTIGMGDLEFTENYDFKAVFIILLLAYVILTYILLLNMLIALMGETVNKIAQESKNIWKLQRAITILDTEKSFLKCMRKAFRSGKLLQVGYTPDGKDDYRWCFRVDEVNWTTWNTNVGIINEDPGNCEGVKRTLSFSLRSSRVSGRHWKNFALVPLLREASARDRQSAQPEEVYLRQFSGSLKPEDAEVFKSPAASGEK
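Cells expressing TRPV1 were dye-loaded with Fluo-8 and read kinetically: 10 s baseline, 3 min after compound (agonist portion), then 2 min after EC20 capsaicin (allosteric enhancer portion). Calcium-bound dye fluorescence at 480/520 nm.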
TRPML1 inh: human mucolipin-1 channel inhibition | TRPML1-inducible cells, Ca2+ dye fluorescence, FDSS; active compounds read low; inhibition of EC80 agonist-evoked calcium signal | activity change, negative = inhibition, % (test concentration not listed) | actives 0.02% (n = 390,000) | AID 624415 | Q9GZU1; in the data active = activity change below about -50%; inconclusive = between about -30% and that limit;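 also: stimulus is agonist 54-4 at its EC80 concentration; % is scaled to controls: 0 for no effect and ±100 for the full control effect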
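TRPML1-DL cells, Tet-induced overnight (~16 h, 37 °C) at 1,500 cells/well, were loaded with Ca8 no-wash dye plus quencher for 45-90 min at room temperature. Compounds were pinned during FDSS kinetic reading; agonist 54-4 at EC80 (4 uM final) then added.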
TRPML1 agonist: human mucolipin-1 channel agonism | activation, % (test concentration not listed) | actives 0.12% (n = 410,000) | TRPML1-expressing cells, Ca2+ dye fluorescence, FDSS | AID 624414; in the data active = activation above about 50%; inconclusive = mostly about 30% to 49%; also: 0% is about no effect
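Tet-induced TRPML1-DL cells, 1,500 per well, cultured overnight, were loaded with a no-wash Ca2+ dye for 45–90 min. Calcium fluorescence was recorded on the FDSS for 110 s after compound addition, before the EC80 agonist (4 uM 54-4) was added.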
TRPV1 PAM: enhances activation of the human vanilloid receptor TRPV1; TRPV1-expressing cells, Fluo-8 calcium influx, capsaicin EC20 potentiation; potentiation, % at 8.33 µM; actives 0.02% (n = 320,000); in the data active = potentiation above about 80%; inconclusive = between about 30% and that limit; also: 0% is about no effect
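TRPV1-expressing cells were cultured overnight at 35.5C and loaded with Fluo-8 calcium dye for 40 to 90 min at room temperature. After a 10 s baseline, compound was added and calcium influx was read kinetically for 3 min (ex 480/em 520 nm).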
An asterisk follows results filed as active. Only some compounds are listed: those with a hit (about 1.3% of all), similar ones and a draw of the others.

`CC(C)C(=O)Nc1ccc(C(=O)CN2C(=O)NC3(CCOc4ccccc43)C2=O)cc1` (configuration not stated) gave KCNH2 3.1 inh -20.1, KCNH2 WT inh -3.1, TRPV1 ag 90.9*, TRPML1 inh -5.5, TRPML1 agonist -0.1 and TRPV1 PAM 23.8.
CN1C(=O)C(=O)/C(=C(/O)c2ccccc2)C1c1ccc(Br)cc1 (configuration not stated) was read as KCNH2 3.1 inh 7.9, KCNH2 WT inh -0.6, TRPV1 ag 2.5 and TRPV1 PAM -12.9.
Screening Cc1cccc(NC(=O)c2ccco2)c1C returned KCNH2 3.1 inh 12.4, KCNH2 WT inh 4.5, TRPV1 ag 1.0, TRPML1 inh -15.2, TRPML1 agonist 0.3 and TRPV1 PAM 10.4.
For O=C(NCCCN1CCOCC1)NC12CC3CC(CC(C3)C1)C2 the results were KCNH2 3.1 inh -16.9, KCNH2 WT inh -0.2, TRPV1 ag 3.6, TRPML1 inh 5.2, TRPML1 agonist -0.4 and TRPV1 PAM 8.7.
`CC(C)[C@@H](C(=O)NC1CCN(Cc2ccccc2)CC1)N1C(=O)N2CCc3c([nH]c4ccccc34)[C@@]2(C)C1=O` gave KCNH2 3.1 inh -86.8*, KCNH2 WT inh inconclusive, TRPV1 ag -3.0 and TRPV1 PAM -5.5.
CCN(CC(=O)Nc1ccc(OC(F)F)cc1)C1CCCCC1 was read as KCNH2 3.1 inh -92.0*, KCNH2 WT inh -8.2, TRPV1 ag 23.7, TRPML1 inh -0.8, TRPML1 agonist -0.2 and TRPV1 PAM -9.7.
Screening Cc1ccc(NC(=O)c2ccc(CN3CC(=O)N4CCCCC4C3=O)cc2)cc1C (configuration not stated) returned TRPML1 inh -7.6 and TRPML1 agonist 1.9.
`Cc1c(C)c(C)c(/C=C/c2ccnc3ccccc23)c(C)c1C` gave TRPML1 agonist 0.8.
`CCOCCCN(Cc1ccco1)C(=O)c1cc2c(s1)-c1c(C)cccc1OC2` gave TRPML1 inh 10.1 and TRPML1 agonist 2.1.
O=c1ccc2c(-c3ccccc3)c3ccc(O)cc3oc-2c1 was read as KCNH2 3.1 inh -34.3, KCNH2 WT inh inconclusive, TRPV1 ag 1.6, TRPML1 inh inconclusive, TRPML1 agonist 139.4* and TRPV1 PAM -3.7.
Screening CCOc1ccccc1-c1nc(C(N)=O)c2[nH]c(=O)n(-c3ccc(F)cc3)c2n1 returned KCNH2 3.1 inh -84.0*, KCNH2 WT inh -11.8, TRPV1 ag -0.1, TRPML1 inh 4.7, TRPML1 agonist -0.3 and TRPV1 PAM -0.7.
Screening CCCc1nn2c(=O)cc(COC(=O)c3cccc(NC(=O)CCc4ccccc4)c3)nc2s1 returned TRPML1 inh -62.2* and TRPML1 agonist 2.4.
`CC(=O)c1ccc([N+](C)(C)C)cc1` gave TRPML1 agonist -0.3.
For O=C(Nc1ccncc1)C1CCN(S(=O)(=O)c2ccccc2C(F)(F)F)CC1 the results were KCNH2 3.1 inh 0.7, KCNH2 WT inh 5.3, TRPV1 ag 82.8*, TRPML1 inh 0.7, TRPML1 agonist -0.3 and TRPV1 PAM -5.3.
For O=[N+]([O-])c1ccc(OCC(O)CN2CCN(c3ccccc3F)CC2)cc1 (configuration not stated) the results were KCNH2 3.1 inh -97.1*, KCNH2 WT inh -76.5*, TRPV1 ag 2.6, TRPML1 inh 3.9, TRPML1 agonist 1.0 and TRPV1 PAM -6.5.
CC1CCCN(S(=O)(=O)c2cccc(-c3cn4cccnc4n3)c2)C1 (configuration not stated) was read as KCNH2 3.1 inh -109.7*, KCNH2 WT inh 6.5, TRPV1 ag 10.9, TRPML1 inh -9.8, TRPML1 agonist 1.2 and TRPV1 PAM inconclusive.
For CCC(=O)OCc1cnc(C)c2oc(=O)c(C(=O)Nc3ccc(CC)cc3)cc12 the results were TRPML1 inh -3.2 and TRPML1 agonist -0.4.
`Cc1cc(CN2C(=O)c3ccccc3C2=O)cc(N2CCOCC2)c1` gave KCNH2 3.1 inh 4.6, KCNH2 WT inh -293.6*, TRPML1 inh -9.4 and TRPML1 agonist 0.6.
Cc1nc(-c2nc(-c3c(C(=O)NNC(=O)Nc4cccc(Cl)c4)noc3C)cs2)cs1 was read as KCNH2 3.1 inh 5.6, KCNH2 WT inh -0.5, TRPV1 ag -10.4, TRPML1 inh -9.1, TRPML1 agonist -0.2 and TRPV1 PAM 20.3.
`N#Cc1cc(C(=O)c2ccccc2O)cn(-c2nccs2)c1=O` gave KCNH2 3.1 inh -22.2, KCNH2 WT inh 2.3, TRPV1 ag 87.1*, TRPML1 inh -23.4, TRPML1 agonist 64.2* and TRPV1 PAM -16.5.
Screening CC(CCc1ccc(O)cc1)NC(c1ccccc1)c1ccc(Cl)cc1 (configuration not stated) returned KCNH2 3.1 inh -33.2, KCNH2 WT inh 15.6, TRPV1 ag inconclusive, TRPML1 inh -7.5, TRPML1 agonist 0.5 and TRPV1 PAM 16.4.
For CC(=O)NC(Cc1ccccc1)C(=O)N1CCN(C(=O)c2cccs2)CC1 (configuration not stated) the results were KCNH2 3.1 inh -94.5*, KCNH2 WT inh 5.5, TRPV1 ag 2.1, TRPML1 inh 2.0, TRPML1 agonist 0.2 and TRPV1 PAM -7.7.
`CC1CN(C)C(C)C/C1=N/Oc1ccccc1[N+](=O)[O-]` (configuration not stated) gave KCNH2 3.1 inh 8.5, KCNH2 WT inh 6.9, TRPV1 ag -0.1, TRPML1 inh 25.7, TRPML1 agonist 0.5 and TRPV1 PAM -3.1.
`CCN1/C(=C/C=C/c2oc3ccc4ccccc4c3[n+]2CC)Oc2ccc3ccccc3c21` gave KCNH2 3.1 inh -30.8, KCNH2 WT inh -44.0, TRPV1 ag 25.5, TRPML1 inh 0.6, TRPML1 agonist 63.0* and TRPV1 PAM 2.9.
For Cc1cccc(C)c1-n1nnnc1S(=O)(=O)Cc1ccccc1Cl the results were KCNH2 3.1 inh -94.4*, KCNH2 WT inh -8.5, TRPV1 ag 5.3, TRPML1 inh -0.1, TRPML1 agonist -0.3 and TRPV1 PAM 16.9.
OC(COc1ccc2c(c1)CCC2)CN1CCN(c2ccccc2F)CC1 (configuration not stated) was read as KCNH2 3.1 inh -24.9, KCNH2 WT inh 15.2, TRPV1 ag -1.5, TRPML1 inh -11.9, TRPML1 agonist 1.2 and TRPV1 PAM inconclusive.
CCOc1ccc(/C=C/c2nc(C#N)c(N3CCCCC3)o2)cc1 was read as TRPML1 inh 10.2 and TRPML1 agonist -0.2.
